High-throughput results (PubChem)
Marburg entry: qHTS for Inhibitors of binding or entry into cells for Marburg Virus; Marburg virus pseudotype entry/binding inhibition, cell-based; Potency, µM (doses to about 49.2 µM), hits mostly inhibitors; 18,000 compounds, 6.5% hits
Lassa entry: qHTS for Inhibitors of binding or entry into cells for Lassa Virus; Potency, µM (titrated, usually from 49.2 µM), usual class: inhibitors; 18,000 compounds, 4.1% hits; Lassa virus pseudotyped entry inhibition, cell-based qHTS
Of the large screens only hits and unclear results are named; the others gave an inactive call; ! = not active in a repeat. Shown are actives, neighbours in structure and some others; about 8.6% of the full set was active somewhere. Calls follow the shape of the full dose curve; tested in HEK293 cells.

C[C@@H]1CC[C@H]2C(=O)N3[C@@H](CC[C@@H](C)[C@@H]3c3ccc(-c4ccco4)cc3)C(=O)N2[C@@H]1c1ccc(-c2ccco2)cc1	none
N[C@H](C(=O)O)[C@H](O)C(=O)O	Marburg entry 14µM!, Lassa entry inconclusive
CN(C)[C@@H]1C(=O)C(C(N)=O)=C(O)[C@@]2(O)C(=O)C3=C(O)c4c(O)cccc4[C@@](C)(O)[C@H]3[C@H](O)[C@@H]12	Marburg entry inconclusive
C=CCOc1ccccc1OCC(O)CNC(C)C (centres undefined)	none
COc1ccc(CNc2cc(-c3ccccc3CN(C)C)ncn2)c(OC)c1	Marburg entry 10µM
Oc1cccc(-c2c3nc(c(-c4cccc(O)c4)c4ccc([nH]4)c(-c4cccc(O)c4)c4nc(c(-c5cccc(O)c5)c5ccc2[nH]5)CC4)C=C3)c1	Marburg entry inconclusive, Lassa entry 25.1µM
CCCCCCCc1cc2ccccc2c2c(C(=O)OC)c(C(=O)OC)c(C(=O)OC)n12	none (no result: Lassa entry)
CN1CCN(C2Cc3ccccc3Sc3ccc(S)cc32)CC1 (centres undefined)	Marburg entry 13µM, Lassa entry inconclusive
COc1ccc2c(c1OC)C(=O)O[C@@H]2[C@H]1c2c(cc3c(c2OC)OCO3)CCN1C	Marburg entry inconclusive
O[C@H]1CN(Cc2cccs2)[C@@H](c2ccccc2)C[C@H]1n1cc(-c2ccc(F)cc2)nn1	none
COC(=O)[C@@H]1C[C@H](NC(=O)c2ccccn2)CN1Cc1cccc2ccccc12	none
CNc1ccc(-c2nc3ccccc3s2)cc1	Marburg entry 7.1µM, Lassa entry 10µM
COc1ccc(CC2c3cc(OC)c(OC)cc3CCN2C)cc1OC (centres undefined)	none
C[C@H]1O[C@@H](O[C@H]2[C@@H](O)C[C@H](O[C@H]3[C@@H](O)C[C@H](O[C@H]4CC[C@@]5(C)[C@H](CC[C@@H]6[C@@H]5C[C@@H](O)[C@]5(C)[C@@H](C7=CC(=O)OC7)CC[C@]65O)C4)O[C@@H]3C)O[C@@H]2C)C[C@H](O)[C@@H]1O	Marburg entry inconclusive, Lassa entry 4µM
CN1CCc2cc3c(cc2[C@@H]1O)OCO3	none
Cc1cc(C)c2c(c1)CO[C@H]([C@H](O)CO)[C@H]2C=Cc1ccccc1	Marburg entry inconclusive
COc1cc(C=NNc2ncnc3c2cnn3-c2ccccc2)ccc1O	Marburg entry 14µM, Lassa entry inconclusive
CC(C)(C)NCC(O)COc1ccc(NC(=O)NC2CCCCC2)cc1 (centres undefined)	none
CN1CC[C@]2(C)c3cc(O)ccc3N(C)[C@@H]12	Marburg entry 11µM
Nc1ncnc2c1ccn2[C@@H]1O[C@H](CO)[C@@H](O)[C@H]1O	Marburg entry 1.4µM, Lassa entry 2.5µM
O=c1n(-c2ccccc2)c(=O)n2n1CC[C@@H]1C(=NOC[C@@H](O)COCc3ccco3)[C@H]3O[C@H]3[C@@H](O)[C@H]12	none
C[C@@H](CN1c2ccccc2Sc2ccccc21)N(C)C	Marburg entry 10µM
COc1ccc(CC(N)C(=O)N[C@H]2[C@@H](O)[C@H](n3cnc4c(N(C)C)ncnc43)O[C@@H]2CO)cc1 (some centres undefined)	Marburg entry 6.3µM, Lassa entry 1.3µM
COc1cc2c(cc1OC)-c1c(O)c(OC)cc3c1[C@H](C2)N(C)CC3	none
Cc1cc2c(c(=O)n1Cc1ccccc1)[C@H]1O[C@](c3ccsc3)(Cc3cc(C#N)ccc31)O2	none
O=C(NCC1CC1)c1ccc(-c2cccc(C(=O)NC3CC3)c2)cc1	none
COc1ccc(-c2ccc(-c3cc(=O)oc4cc(OC)c(OC)c(OC)c34)cc2)cc1OC	Lassa entry 18µM
O=C(O)c1ccccc1-c1c2ccc(=O)cc-2oc2cc(O)ccc12	none
COC(=O)C1=C(C)N(CCC(C)O)C(=O)N(C(C)=O)C1c1ccccc1 (centres undefined)	none
COC(=O)[C@@H]1CC[C@H](C)[C@@H](c2ccc(C)cc2)N1C(=O)c1ccc(C=NOC[C@@H](O)[C@H]2O[C@@H]3OC(C)(C)O[C@H]3[C@@H]2O)cc1	none (no result: Lassa entry)
CC(=O)O[C@@H]1[C@@H](O)C2OC3C=C(C)C(=O)[C@@H](O)[C@]3(CO)C1(C)C21CO1 (some centres undefined)	Marburg entry 0.35µM, Lassa entry 0.56µM
Cc1[nH]c(/C=C2\C(=O)Nc3ccc(S(=O)(=O)N(C)c4cccc(Cl)c4)cc32)c(C)c1C(=O)N1CCN(C)CC1	Marburg entry 10µM, Lassa entry inconclusive
COc1cc2c(cc1O)-c1c(O)c(OC)cc3c1[C@H](C2)N(C)CC3	none
N#CC(C#N)=Cc1ccc(O)c(O)c1	none
C#C[C@@]1(OC(C)=O)CC[C@@H]2[C@@H]3CCC4=C[C@@H](OC(C)=O)CC[C@H]4[C@H]3CC[C@]21C	none
COc1ccc(C(=O)NCc2ccc(OCCN(C)C)cc2)cc1OC	none
COc1cccc([C@H]2Oc3ccc(OC)cc3C(=NO[C@@H](C)CN3CCCCc4nc(C)c(C)cc43)[C@H]2O)c1	none
O=C(CCCN1CCN(c2ccc(F)cc2)CC1)NC1c2ccccc2CSc2ccccc21 (centres undefined)	Marburg entry 14.1µM
CC(=O)Oc1c2c(c(CC=C(C)C)c3c1C(=O)C1=CC4CC5C(C)(C)OC(C/C=C(\C)C(=O)O)(C4=O)[C@]15O3)OC(C)(CCC=C(C)C)C=C2 (some centres undefined)	Marburg entry 2.82µM, Lassa entry inconclusive
COC(=O)C(C(=O)OC)[C@@H]1O[C@@]23COCC[C@]2(C)[C@@H]3c2ccccc21	none
CCCC[C@]12Cc3cc(OC)c(OC)cc3[C@H](O1)C1=C(O2)C(=O)c2ccccc2C1=O	none
COc1c2c(cc3c1OCO3)C13C=CC(OC)CC1N(C2)CC3O (centres undefined)	none
O=c1c(O)c(-c2cc(O)c(O)c(O)c2)oc2cc(O)cc(O)c12	Marburg entry 11µM
COC(=O)C1=C(C(=O)OC)[C@@H]2N(Cc3ccccc3)c3ccccc3[C@@]23C[C@@H](CO)N(C(=O)CC(C)C)C3=N1	none
COCCN1C(=O)NC(c2cccc(C(F)(F)F)c2)C(C(=O)OC)=C1C (centres undefined)	none
CC(C)(C)c1cc(/C=C(\C#N)C(N)=S)cc(C(C)(C)C)c1O	Marburg entry 4.5µM, Lassa entry 28µM
COCC1CN(CCc2ccc(F)cc2)[S+](=O)([O-])c2c(OCCN3C(=O)[C@H]4[C@H](C3=O)[C@H]3C=C[C@@H]4C3)cccc2O1 (some centres undefined)	none
O=C(OCc1cn([C@H]2C[C@H](c3ccccc3)N(C(=O)C3CCCCC3)C[C@H]2O)nn1)c1ccccc1	none
C=C[C@]1(C)C[C@@H](OC(=O)CSCCN(CC)CC)[C@]2(C)[C@H](C)CC[C@]3(CCC(=O)[C@H]32)[C@@H](C)[C@@H]1O	Marburg entry inconclusive
CC(C)(C)NC[C@H](O)COc1ccccc1C1CCCC1	Marburg entry 7.9µM, Lassa entry inconclusive
COCCCC/C(=N\OCCN)c1ccc(C(F)(F)F)cc1	Marburg entry 14µM
CN1CCN(CCC=C2c3ccccc3Sc3ccc(S(=O)(=O)N(C)C)cc32)CC1	Marburg entry 10µM, Lassa entry 20µM
COC(=O)C1=C(C)N(Cc2ccccc2)C(=NCCc2c[nH]c3ccccc23)NC1c1ccc(Br)cc1 (centres undefined)	Marburg entry inconclusive
CN(C)C(=O)OC1=C(c2ccccc2)Sc2ccccc2-n2cccc21	Lassa entry inconclusive
O=C(Nc1ccc(Br)cc1)c1cc(Br)c(Br)s1	Lassa entry inconclusive
